Results reported in PubChem BioAssay (NCI).
The panel holds about 83,000 compounds, 20% with a hit somewhere; the sample as a whole holds those more often.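 Activity criterion: percent growth below 10, measured after cells in 96-well plates were exposed to a single compound concentration for 48 hours.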 Activity calls are given as the source filed them.

Tests used:
Assay in all cases: NCI-60 one-dose screen, 48 h (100 = growth as untreated, 0 = no growth, -100 = all killed)
Details in all cases: 10 µM unless noted
SR leukemia = test system: SR leukemia
RPMI-8226 leukemia = test system: RPMI-8226 leukemia
OVCAR-8 ovarian = test system: OVCAR-8 ovarian
OVCAR-5 ovarian = test system: OVCAR-5 ovarian
OVCAR-4 ovarian = test system: OVCAR-4 ovarian
SK-OV-3 ovarian = test system: SK-OV-3 ovarian
IGROV1 ovarian = test system: IGROV1 ovarian
OVCAR-3 ovarian = test system: OVCAR-3 ovarian
HS 578T breast = test system: HS 578T breast
NCI/ADR-RES ovarian = test system: NCI/ADR-RES ovarian
T-47D breast = test system: T-47D breast
BT-549 breast = test system: BT-549 breast
MDA-MB-435 melanoma = test system: MDA-MB-435 melanoma
SW-620 colon = test system: SW-620 colon
MCF7 breast = test system: MCF7 breast
HCT-116 colon = test system: HCT-116 colon
HCC-2998 colon = test system: HCC-2998 colon
KM12 colon = test system: KM12 colon

Measured: growth

COc1ccc(/C=N/C2=C(C#N)C(c3cccc(Cl)c3)c3c(ccc4ccccc34)O2)cc1 (stereo unspecified)
active: MDA-MB-435 melanoma -36%
inactive: SR leukemia 17.7% | RPMI-8226 leukemia 17.4% | OVCAR-8 ovarian 47.1% | OVCAR-5 ovarian 62.3% | OVCAR-4 ovarian 52.8% | SK-OV-3 ovarian 52.4% | IGROV1 ovarian 32.9% | OVCAR-3 ovarian 12.5% | HS 578T breast 15.9% | NCI/ADR-RES ovarian 22.1% | T-47D breast 36.7% | BT-549 breast 29.3% | SW-620 colon 23.7% | MCF7 breast 11.1% | HCT-116 colon 21.8% | HCC-2998 colon 65.4% | KM12 colon 24.9%

COc1ccc(-c2nc3c(c(-c4ccccc4)nn3-c3ccccc3)c(-c3ccc(N4CCN(C)CC4)cc3)c2C#N)cc1
inactive: SR leukemia 63.3% | RPMI-8226 leukemia 87.4% | OVCAR-8 ovarian 93.7% | OVCAR-5 ovarian 104% | OVCAR-4 ovarian 107% | SK-OV-3 ovarian 109% | IGROV1 ovarian 93.8% | OVCAR-3 ovarian 103% | HS 578T breast 100% | NCI/ADR-RES ovarian 93% | T-47D breast 96.2% | BT-549 breast 90.6% | MDA-MB-435 melanoma 93.9% | SW-620 colon 85.6% | MCF7 breast 81% | HCT-116 colon 81.4% | HCC-2998 colon 106% | KM12 colon 95.6%

Clc1ccc(Sc2cnc(-c3ccccc3)o2)cc1
inactive: SR leukemia 90% | RPMI-8226 leukemia 89.7% | OVCAR-8 ovarian 99.2% | OVCAR-5 ovarian 98.8% | OVCAR-4 ovarian 95.8% | SK-OV-3 ovarian 101% | IGROV1 ovarian 97% | OVCAR-3 ovarian 97.5% | HS 578T breast 99.1% | NCI/ADR-RES ovarian 108% | T-47D breast 84.6% | BT-549 breast 96.6% | MDA-MB-435 melanoma 101% | SW-620 colon 105% | MCF7 breast 96.1% | HCT-116 colon 104% | HCC-2998 colon 99.2% | KM12 colon 102%

CNC(=O)c1c(NC(=O)c2ccc(C(F)(F)F)cc2)sc2c1CCC(=O)C2
active: SR leukemia 3.07% | RPMI-8226 leukemia -27% | OVCAR-5 ovarian -44.7% | OVCAR-4 ovarian -81.5% | SK-OV-3 ovarian 0.374% | IGROV1 ovarian -4.58% | OVCAR-3 ovarian -6.89% | NCI/ADR-RES ovarian -4.29% | T-47D breast -15.2% | BT-549 breast -14.1% | MDA-MB-435 melanoma 0.84% | SW-620 colon -55.8% | MCF7 breast 0.392% | HCT-116 colon -46.4% | HCC-2998 colon -39.3% | KM12 colon -36.4%
inactive: OVCAR-8 ovarian 14% | HS 578T breast 12.2%

Cc1cnc(C(=O)NNc2nc3sc4c(c3c(=O)n2C)C(C)CCC4)cn1 (stereo unspecified)
active: RPMI-8226 leukemia 9.06% | OVCAR-8 ovarian 5.29% | OVCAR-5 ovarian 2.46% | OVCAR-4 ovarian -14.7% | IGROV1 ovarian -18.6% | OVCAR-3 ovarian -2.78% | NCI/ADR-RES ovarian 1.29% | T-47D breast -7.99% | MDA-MB-435 melanoma 7.05% | MCF7 breast -12% | HCT-116 colon 3.75% | KM12 colon 6.33%
inactive: SR leukemia 12.2% | SK-OV-3 ovarian 11.9% | HS 578T breast 34.2% | BT-549 breast 25.8% | SW-620 colon 10.2% | HCC-2998 colon 29.5%

CS(=O)(=O)Nc1cc(-c2ccc3ncnc(Nc4ccc5c(cnn5Cc5ccccn5)c4)c3c2)cnc1Cl
inactive: SR leukemia 58.3% | RPMI-8226 leukemia 68.8% | OVCAR-8 ovarian 90.3% | OVCAR-5 ovarian 68.5% | OVCAR-4 ovarian 91.5% | SK-OV-3 ovarian 89.7% | IGROV1 ovarian 38.1% | OVCAR-3 ovarian 44.1% | HS 578T breast 25.4% | NCI/ADR-RES ovarian 93.3% | T-47D breast 18.5% | BT-549 breast 56.7% | MDA-MB-435 melanoma 77.5% | SW-620 colon 84.3% | MCF7 breast 36% | HCT-116 colon 92.9% | HCC-2998 colon 80.4% | KM12 colon 95.4%

CCCCCCCCn1ccc2cc(NC(=O)Cn3cc(CN4CCCCC4)nn3)ccc21
active: SR leukemia 5.39% | RPMI-8226 leukemia -59.2% | T-47D breast -14.1% | MDA-MB-435 melanoma -74.6% | SW-620 colon -66.1% | MCF7 breast 9.34% | HCT-116 colon 2.64% | HCC-2998 colon -70.4%
inactive: OVCAR-8 ovarian 42% | OVCAR-5 ovarian 73.7% | OVCAR-4 ovarian 59.1% | SK-OV-3 ovarian 67.5% | IGROV1 ovarian 45.5% | OVCAR-3 ovarian 26% | HS 578T breast 41.5% | NCI/ADR-RES ovarian 72.7% | BT-549 breast 71.6% | KM12 colon 19%

Cn1cc(-c2csc(-c3c[nH]c4ccc(Br)cc34)n2)c2cnccc21
active: SR leukemia -30.9% | RPMI-8226 leukemia -40.3% | OVCAR-8 ovarian -60.5% | OVCAR-5 ovarian -95.7% | OVCAR-4 ovarian -84.8% | SK-OV-3 ovarian -95.5% | IGROV1 ovarian -77.8% | OVCAR-3 ovarian -91.9% | HS 578T breast -60.5% | NCI/ADR-RES ovarian -69.2% | T-47D breast -51.5% | BT-549 breast 7.16% | MDA-MB-435 melanoma -92% | SW-620 colon -82.6% | MCF7 breast -68.6% | HCT-116 colon -90.9% | HCC-2998 colon -76.5% | KM12 colon -79.9%

CCN1CCN(Cc2cn(CC(=O)Nc3ccc4c(ccn4Cc4ccccc4)c3)nn2)CC1
inactive: SR leukemia 63.5% | RPMI-8226 leukemia 85% | OVCAR-8 ovarian 99.7% | OVCAR-5 ovarian 113% | OVCAR-4 ovarian 97.4% | SK-OV-3 ovarian 92.7% | IGROV1 ovarian 105% | OVCAR-3 ovarian 102% | HS 578T breast 100% | NCI/ADR-RES ovarian 108% | T-47D breast 91.1% | BT-549 breast 96.1% | MDA-MB-435 melanoma 97.7% | SW-620 colon 99.3% | MCF7 breast 99.5% | HCT-116 colon 99.2% | HCC-2998 colon 110% | KM12 colon 101%

C[C@]12C=CC(=O)C=C1CCC1C2[C@@H](O)C[C@@]2(C)C1CC[C@]2(O)C(=O)COC(=O)CCC(=O)O (stereo partly specified)
inactive: SR leukemia 98% | RPMI-8226 leukemia 64.3% | OVCAR-8 ovarian 91.3% | OVCAR-5 ovarian 89.9% | OVCAR-4 ovarian 98.4% | SK-OV-3 ovarian 80.2% | IGROV1 ovarian 102% | OVCAR-3 ovarian 119% | HS 578T breast 119% | NCI/ADR-RES ovarian 92.1% | T-47D breast 111% | BT-549 breast 89.7% | MDA-MB-435 melanoma 99.9% | SW-620 colon 105% | MCF7 breast 96.5% | HCT-116 colon 107% | HCC-2998 colon 110% | KM12 colon 109%

Cn1c(-c2ccc(Br)cc2)c(O)c(=O)c2c(F)cccc21
inactive: SR leukemia 102% | RPMI-8226 leukemia 104% | OVCAR-8 ovarian 50.9% | OVCAR-5 ovarian 63.8% | OVCAR-4 ovarian 52.1% | SK-OV-3 ovarian 46.3% | IGROV1 ovarian 48.6% | OVCAR-3 ovarian 51.7% | HS 578T breast 84.9% | NCI/ADR-RES ovarian 21.8% | T-47D breast 57.7% | BT-549 breast 70.6% | MDA-MB-435 melanoma 67.8% | SW-620 colon 51% | MCF7 breast 37.1% | HCT-116 colon 35.1% | HCC-2998 colon 64.5% | KM12 colon 53.3%

CC(C)c1ccc(NC(=O)Nc2ccc(NC(=O)CCCC(=O)NOCc3ccccc3)cc2)cc1
inactive: SR leukemia 73.4% | RPMI-8226 leukemia 91.1% | OVCAR-8 ovarian 96.7% | OVCAR-5 ovarian 89.2% | OVCAR-4 ovarian 89.2% | SK-OV-3 ovarian 97.4% | IGROV1 ovarian 91.5% | OVCAR-3 ovarian 94% | HS 578T breast 85.7% | NCI/ADR-RES ovarian 99.1% | T-47D breast 59.3% | BT-549 breast 106% | MDA-MB-435 melanoma 89.1% | SW-620 colon 107% | MCF7 breast 80.2% | HCT-116 colon 93.4% | HCC-2998 colon 66% | KM12 colon 94.4%

O=S(=O)(NCCCNc1nccc(-c2c(-c3ccc(F)c(O)c3)nc3occn23)n1)c1ccccc1
inactive: SR leukemia 70.2% | RPMI-8226 leukemia 78.2% | OVCAR-8 ovarian 94.8% | OVCAR-5 ovarian 121% | OVCAR-4 ovarian 104% | SK-OV-3 ovarian 79.4% | IGROV1 ovarian 92.1% | OVCAR-3 ovarian 97.9% | HS 578T breast 87.3% | NCI/ADR-RES ovarian 118% | T-47D breast 101% | BT-549 breast 114% | MDA-MB-435 melanoma 37.4% | SW-620 colon 100% | MCF7 breast 77.3% | HCT-116 colon 52.6% | HCC-2998 colon 98.7% | KM12 colon 84.6%

COc1ccc(/C(C)=C(/c2ccc(OCCCN(C)C)cc2)c2ccc(OC(=O)Cc3ccccc3)cc2)cc1
active: SR leukemia -0.597%
inactive: RPMI-8226 leukemia 48.1% | OVCAR-8 ovarian 87.6% | OVCAR-5 ovarian 85.2% | OVCAR-4 ovarian 87.9% | SK-OV-3 ovarian 73.4% | IGROV1 ovarian 95% | OVCAR-3 ovarian 81.2% | HS 578T breast 56.5% | NCI/ADR-RES ovarian 85.1% | T-47D breast 38.2% | BT-549 breast 76.5% | MDA-MB-435 melanoma 71.9% | SW-620 colon 91.8% | MCF7 breast 25.4% | HCT-116 colon 57.4% | HCC-2998 colon 86.7% | KM12 colon 73.9%

O=C1N[C@@H]2NC(=[N+]3CCOCC3)N[C@@H]2N1
inactive: SR leukemia 111% | RPMI-8226 leukemia 106% | OVCAR-8 ovarian 105% | OVCAR-5 ovarian 97.9% | OVCAR-4 ovarian 107% | SK-OV-3 ovarian 104% | IGROV1 ovarian 104% | OVCAR-3 ovarian 117% | HS 578T breast 98.2% | NCI/ADR-RES ovarian 102% | T-47D breast 101% | BT-549 breast 110% | MDA-MB-435 melanoma 105% | SW-620 colon 98.8% | MCF7 breast 95.9% | HCT-116 colon 104% | HCC-2998 colon 108% | KM12 colon 107%

CN(C)CCCC1(c2ccc(F)cc2)OCc2cc(-c3cccc4[nH]ccc34)ccc21 (stereo unspecified)
inactive: RPMI-8226 leukemia 39.7% | OVCAR-8 ovarian 20.5% | OVCAR-5 ovarian 70.1% | OVCAR-4 ovarian 30.9% | SK-OV-3 ovarian 52.5% | IGROV1 ovarian 20.2% | OVCAR-3 ovarian 31% | HS 578T breast 31.7% | NCI/ADR-RES ovarian 25.9% | BT-549 breast 73.8% | KM12 colon 10.3%
active: SR leukemia -14.9% | T-47D breast -39.2% | MDA-MB-435 melanoma -42.1% | SW-620 colon -24.6% | MCF7 breast -24.1% | HCT-116 colon -64% | HCC-2998 colon -30.6%

C=C(C)[C@@H]1CC[C@]2(C(=O)NCCNCCN)CC[C@]3(C)[C@H](CC[C@@H]4[C@@]5(C)C/C(=C/c6ccncc6)C(=O)C(C)(C)[C@@H]5CC[C@]43C)[C@@H]12
inactive: SR leukemia 95.4% | RPMI-8226 leukemia 90.5% | OVCAR-8 ovarian 101% | OVCAR-5 ovarian 103% | OVCAR-4 ovarian 89.9% | SK-OV-3 ovarian 109% | IGROV1 ovarian 87.6% | OVCAR-3 ovarian 97.9% | HS 578T breast 86.7% | NCI/ADR-RES ovarian 101% | T-47D breast 80.8% | BT-549 breast 95.2% | MDA-MB-435 melanoma 92.7% | SW-620 colon 92.7% | MCF7 breast 97.6% | HCT-116 colon 83.7% | HCC-2998 colon 91.6% | KM12 colon 96.9%
